Results taken from PubChem BioAssay (Tox21).
Inconclusive results are not listed. Activity calls are given as the source filed them. Unless noted, calls come from the whole dose curve; as a rule, active = well fitted curve in the direction sought with a large enough effect in the repeat runs; inconclusive = weak or mixed curves; inactive = no such curve, though single readings can be large; an effect the other way counts as inactive or inconclusive.

Assays:
[1] = qHTS assay to identify small molecule agonists of the peroxisome proliferator-activated receptor delta (PPARd) signaling pathway - cell viability counter screen (AID 743211); settings: PPARd-bla HEK293H viability, CellTiter-Glo luminescence, 17 h; series mostly up to 62.6 µM; note: nearly all actives have a fitted effect of over 55% in size; note: potency is the fitted concentration of half-maximal effect
Method in brief: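 PPARd-bla HEK293H cells (UAS-beta-lactamase reporter) were treated with compounds for 17 h at 37 C. Viability was then read in the same wells by CellTiter-Glo luminescence after 30 min at room temperature.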

[2] = qHTS assay to identify small molecule antagonists of the peroxisome proliferator-activated receptor delta (PPARd) signaling pathway - cell viability counter screen (AID 743213); settings: PPARd-bla HEK293H viability, CellTiter-Glo luminescence, 17 h; series mostly up to 62 µM; note: nearly all actives have a fitted effect of over 50% in size; note: potency is the fitted concentration of half-maximal effect
Method in brief: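 PPARd-bla HEK293H cells (3000/well) got compound plus 300 nM L165041 agonist for 17 h at 37 C. Viability in the same wells came from CellTiter-Glo luminescence after 30 min at room temperature.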

[3] = molecular target: Peroxisome proliferator-activated receptor delta (Homo sapiens) (UniProt Q03181); assay: qHTS assay to identify small molecule antagonists of the peroxisome proliferator-activated receptor delta (PPARd) signaling pathway (AID 743215; active = well fitted inhibition curve with a large enough effect in the signal ratio in the repeat runs, not every such curve was filed as active; the % refers to the signal ratio;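 note: cells stimulated with agonist L165041 at 300 nM final during compound exposure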; note: potency is the fitted concentration of half-maximal effect); settings: HEK293H PPARd-UAS-bla, beta-lactamase FRET ratio, antagonist, 17 h; series mostly up to 62 µM
Method in brief: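 Here, a reporter line (HEK293H, beta-lactamase under a UAS) measures PPARd signaling. Compounds are tested against agonist L165041 at 300 nM final concentration over 17 h at 37 C, with fluorescence read after substrate.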

[4] = qHTS assay to identify small molecule agonists of the farnesoid-X-receptor (FXR) signaling pathway - cell viability counter screen (AID 743218); settings: FXR-bla HEK293T viability, CellTiter-Glo luminescence, 16 h; series mostly up to 62.6 µM; note: nearly all actives have a fitted effect of over 45% in size; note: potency is the fitted concentration of half-maximal effect
Method in brief: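 Quantitative HTS counter screen measuring ATP-based viability via CellTiter-Glo luminescence in HEK 293T cells carrying a UAS-driven beta-lactamase reporter, after 16 h compound exposure at 37 C.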

[5] = qHTS assay to identify small molecule antagonists of the farnesoid-X-receptor (FXR) signaling pathway - cell viability counter screen (AID 743221; active = well fitted cell-killing curve with a large enough effect in the repeat runs, not every such curve was filed as active; note: nearly all actives have a fitted effect of over 50% in size; note: potency is the fitted concentration of half-maximal effect); settings: FXR-bla HEK293T viability, CellTiter-Glo luminescence, 16 h; series mostly up to 62.6 µM
Method in brief: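 FXR-UAS-bla HEK 293T cells were treated with test compounds plus chenodeoxycholic acid (50 uM final) for 16 h at 37 C. Cell viability in the same wells was then read as CellTiter-Glo luminescence after 30 min at room temperature.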

[6] = molecular target: Vitamin D3 receptor (Homo sapiens) (UniProt P11473); assay: qHTS assay to identify small molecule agonists of the vitamin D receptor (VDR) signaling pathway (AID 743222; calls by dose curve); settings: HEK293T VDR-UAS-bla, beta-lactamase FRET ratio, 16 h; series mostly up to 63.5 µM
Method in brief: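 Tox21 cell reporter format: VDR-bla line, 16 h compound exposure in 5% CO2 at 37C, then fluorescence intensity after 2 h with LiveBLAzer B/G FRET substrate.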

[7] = molecular target: Peroxisome proliferator-activated receptor delta (Homo sapiens) (UniProt Q03181); assay: qHTS assay to identify small molecule agonists of the peroxisome proliferator-activated receptor delta (PPARd) signaling pathway (AID 743212; calls by dose curve); settings: HEK293H PPARd-UAS-bla, beta-lactamase FRET ratio, 17 h; series mostly up to 62.6 µM
Method in brief: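 Beta-lactamase reporter readout: a ratiometric FRET signal from the LiveBLAzer substrate after 2 h at room temperature. Compound exposure at 37 °C in PPARδ-bla HEK293H cells driven by an upstream activator sequence.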

[8] = molecular target: Vitamin D3 receptor (Homo sapiens) (UniProt P11473); assay: qHTS assay to identify small molecule antagonists of the vitamin D receptor (VDR) signaling pathway (AID 743223; active = well fitted inhibition curve with a large enough effect in the signal ratio in the repeat runs, not every such curve was filed as active; the % refers to the signal ratio; note: potency is the fitted concentration of half-maximal effect); settings: VDR-UAS-bla HEK293T, beta-lactamase FRET ratio, 16 h; series mostly up to 61 µM
Method in brief: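 VDR-bla cells were plated, incubated 4 h at 37C, then given compound and 1alpha,25-dihydroxyvitamin D3 (3 nM final). After 16 h at 37C, LiveBLAzer B/G FRET substrate was added for 2 h at room temperature and fluorescence read.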

[9] = molecular target: Bile acid receptor (Homo sapiens) (UniProt Q96RI1); assay: qHTS assay to identify small molecule antagonists of the farnesoid-X-receptor (FXR) signaling pathway (AID 743217; active = well fitted inhibition curve with a large enough effect in the signal ratio in the repeat runs, not every such curve was filed as active; the % refers to the signal ratio; note: potency is the fitted concentration of half-maximal effect); settings: HEK293T FXR-UAS-bla, beta-lactamase ratio, CDCA-stimulated, 16 h; series mostly up to 62.6 µM
Method in brief: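 Test compounds are pin-transferred onto FXR-bla HEK 293T cells, then chenodeoxycholic acid is added at 50 uM final. After 16 h at 37 °C, LiveBLAzer B/G substrate is applied for 2 h at room temperature and fluorescence read.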

[10] = molecular target: Bile acid receptor (Homo sapiens) (UniProt Q96RI1); assay: qHTS assay to identify small molecule agonists of the farnesoid-X-receptor (FXR) signaling pathway (AID 743220; active = well fitted activation curve with a large enough effect in the signal ratio in the repeat runs, not every such curve was filed as active; the % refers to the signal ratio); settings: HEK293T FXR-UAS-bla, beta-lactamase FRET ratio, 16 h; series mostly up to 62.6 µM
Method in brief: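 FXR-UAS-bla HEK 293T cells carrying a UAS-driven beta-lactamase reporter were plated for 5 h at 37C/5% CO2, then exposed to DMSO-dissolved Tox21 10K compounds for 16 h at 37C. A LiveBLAzer B/G FRET substrate was loaded for 2 h at room temperature before fluorescence reading.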

Measured: Potency

Peroxisome proliferator-activated receptor delta (Homo sapiens), sequence (Q03181 whole entry, looked up): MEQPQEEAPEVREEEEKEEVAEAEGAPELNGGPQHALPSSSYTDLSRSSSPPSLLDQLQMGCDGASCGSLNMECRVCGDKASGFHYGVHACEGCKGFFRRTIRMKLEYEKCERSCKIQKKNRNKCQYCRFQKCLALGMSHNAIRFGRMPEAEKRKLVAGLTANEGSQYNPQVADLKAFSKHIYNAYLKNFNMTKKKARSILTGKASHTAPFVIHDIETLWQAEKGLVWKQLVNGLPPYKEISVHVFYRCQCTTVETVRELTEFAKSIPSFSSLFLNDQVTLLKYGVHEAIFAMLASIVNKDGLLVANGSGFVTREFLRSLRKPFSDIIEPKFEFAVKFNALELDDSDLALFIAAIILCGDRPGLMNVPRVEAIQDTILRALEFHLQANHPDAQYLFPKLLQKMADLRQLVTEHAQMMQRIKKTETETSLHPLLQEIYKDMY
Bile acid receptor (Homo sapiens), sequence (Q96RI1 whole entry, looked up): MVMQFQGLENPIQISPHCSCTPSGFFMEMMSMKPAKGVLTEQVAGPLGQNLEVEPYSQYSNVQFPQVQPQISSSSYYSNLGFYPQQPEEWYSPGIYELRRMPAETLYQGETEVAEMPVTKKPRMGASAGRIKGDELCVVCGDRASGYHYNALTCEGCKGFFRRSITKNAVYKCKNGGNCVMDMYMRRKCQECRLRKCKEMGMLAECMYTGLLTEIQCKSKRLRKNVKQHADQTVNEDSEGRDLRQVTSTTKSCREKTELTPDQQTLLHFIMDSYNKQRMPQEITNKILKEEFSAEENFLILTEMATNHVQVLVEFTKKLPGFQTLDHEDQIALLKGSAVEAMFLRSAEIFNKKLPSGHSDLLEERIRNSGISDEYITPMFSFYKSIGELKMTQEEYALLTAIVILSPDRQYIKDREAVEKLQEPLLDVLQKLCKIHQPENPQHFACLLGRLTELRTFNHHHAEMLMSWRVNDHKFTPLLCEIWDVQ
Vitamin D3 receptor (Homo sapiens), sequence (P11473 whole entry, looked up): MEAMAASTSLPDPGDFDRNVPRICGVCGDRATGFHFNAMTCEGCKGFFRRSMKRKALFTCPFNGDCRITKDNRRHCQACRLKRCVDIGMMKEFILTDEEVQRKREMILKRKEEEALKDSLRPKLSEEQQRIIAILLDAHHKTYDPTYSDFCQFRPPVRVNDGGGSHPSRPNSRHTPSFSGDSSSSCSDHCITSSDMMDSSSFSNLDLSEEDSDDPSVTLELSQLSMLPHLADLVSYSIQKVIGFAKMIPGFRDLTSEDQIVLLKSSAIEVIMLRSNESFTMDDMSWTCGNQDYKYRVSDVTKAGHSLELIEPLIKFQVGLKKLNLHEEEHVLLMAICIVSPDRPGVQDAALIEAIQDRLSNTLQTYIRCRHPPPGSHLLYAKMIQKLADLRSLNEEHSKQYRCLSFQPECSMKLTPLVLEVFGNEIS

CN1CCN(c2ccccc2/C=C2\SCCN(c3ccc(Cl)c(Cl)c3)C2=O)CC1
inactive: [6]
active: [1] 24.5 µM | [2] 24.5 µM | [3] 21.9 µM | [4] 43.6 µM | [5] 54.9 µM

O=C1CCCCCCCCCCCCCC1
not listed: [9] | [10]
inactive: all other assays above

CCC(C)(C)c1ccc(CC(C)CN2C[C@@H](C)O[C@@H](C)C2)cc1 (some centres undefined)
active: [1] 26.6 µM
not listed: [9] | [10]
inactive: all other assays above

CCCCCCCCCCCCN1CCCC1=O
active: [1] 54.9 µM
inactive: [7] | [6]

O=C(N[C@H](CO)[C@H](O)c1ccc([N+](=O)[O-])cc1)C(Cl)Cl
inactive: [1] | [7] | [2] | [4]

CCCCCCCCOC(=O)c1cc(O)c(O)c(O)c1
inactive: [7] | [6]
active: [1] 43.6 µM | [2] 43.6 µM | [3] 49 µM | [8] 54.9 µM

CN[C@H]1CC[C@@H](c2ccc(Cl)c(Cl)c2)c2ccc(S(N)(=O)=O)cc21
active: [1] 6.92 µM | [2] 12.3 µM | [3] 34.7 µM | [9] 49 µM | [4] 13.8 µM | [5] 24.5 µM
inactive: [6]

COc1c(Br)cc(Br)c(C)c1Br
not listed: [3] | [7] | [8]
inactive: all other assays above

CN1CCN(CCCN2c3ccccc3Sc3ccc(C(F)(F)F)cc32)CC1
active: [1] 18.8 µM | [2] 26.6 µM | [4] 26.6 µM | [5] 26.6 µM
inactive: [10]

O=C1CCC/C=C\CCCCCCCCCC1
not listed: [2] | [3]
inactive: all other assays above

N#Cc1nc(Cl)c(Cl)c(Cl)c1Cl
inactive: [6]
active: [1] 7.76 µM | [2] 15.5 µM | [3] 7.76 µM | [4] 13.8 µM | [8] 6.92 µM

CCCCCCCCCC[N+](C)(CCCCCCCCCC)CCC[Si](OC)(OC)OC
inactive: [7] | [3] | [8]
active: [1] 9.77 µM | [2] 9.77 µM | [4] 8.71 µM

SC1CCCCC1
not listed: [5] | [9]
inactive: all other assays above

Oc1ccc(Cl)cc1C1CCCC1
not listed: [3] | [6] | [8]
inactive: all other assays above

CC(=O)[C@]1(O)Cc2c(O)c3c(c(O)c2[C@@H](O[C@H]2C[C@H](N)[C@H](O)[C@H](C)O2)C1)C(=O)c1ccccc1C3=O
inactive: [1] | [2] | [5] | [6]
active: [3] 3.76 µM | [8] 1.9 µM

CCCCCCCC/C=C\CCCCCCCC(=O)N(CCO)CCO
inactive: [2] | [3] | [9] | [6] | [8]
active: [1] 43.5 µM | [4] 54.7 µM

c1ccc(-c2ccc(C(c3ccccc3)n3ccnc3)cc2)cc1 (centres undefined)
active: [1] 29.8 µM | [3] 26.6 µM
inactive: [7] | [6] | [8]

CCCCCCCCCCCCCCCCC(C(=O)O)C(O)(CC(=O)O)C(=O)O (centres undefined)
active: [1] 13.3 µM | [2] 18.8 µM | [4] 18.8 µM | [5] 23.7 µM
inactive: [7] | [6] | [8]

Cc1cc(Br)ccc1NC(=O)CCl
active: [1] 24.5 µM | [2] 24.5 µM | [4] 24.5 µM | [5] 19.5 µM

CC(Cc1ccc(O)c(O)c1)C(C)Cc1ccc(O)c(O)c1 (centres undefined)
inactive: [1] | [2] | [4] | [10] | [5] | [6]

CN1CCN(CCCN2c3ccccc3Sc3ccc(Cl)cc32)CC1
inactive: [7] | [6]
active: [1] 26.6 µM | [2] 26.6 µM | [4] 26.6 µM | [5] 23.7 µM

c1ccc2cc3c4ccccc4c4ccccc4c3cc2c1
not listed: [9] | [10]
inactive: all other assays above

CCCCCCCCCCCCCCCCCCNC(=O)OC1CCN(C(=O)OC[C@H](COC(=O)N(Cc2cccc[n+]2CC)C(=O)c2ccccc2OC)OC)CC1
active: [1] 10.6 µM | [2] 33.5 µM | [4] 26.6 µM
inactive: [7] | [8]

NCc1cccc(C2CCN(C(=O)c3ccc(C#Cc4ccccc4F)o3)CC2)c1
inactive: [10]
active: [1] 21.9 µM | [2] 49 µM | [4] 34.7 µM

Clc1nc(C(Cl)(Cl)Cl)c(Cl)c(Cl)c1Cl
active: [1] 34.7 µM
inactive: [2] | [3] | [4] | [10]

CCOc1ccc([N+](=O)[O-])cc1
active: [1] 49.7 µM | [2] 44.3 µM
